# High-throughput results: PubChem, The Scripps Research Institute Molecular Screening Center
# GPR151 activ = activates the human receptor GPR151; Q8TDV0; PathHunter beta-arrestin GPR151 cells, luminescence; activation, % at 11.2 µM; hit rate 1% among 650,000; AID 1508602; in the data active means activation above about 4.9%;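 further: 0% = median of compound wells and 100% = cells with positive control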
# MITF primary = blocks human microphthalmia-associated transcription factor. O75030. AlphaScreen MITF homodimerization, bead proximity signal. inhibition, % at 2.6 µM. hit rate 0.91% among 650,000. AID 1259374; in the data active means inhibition above about 50%;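 further: 0% = vehicle wells with protein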
# Target sequence (O75030 whole entry, looked up): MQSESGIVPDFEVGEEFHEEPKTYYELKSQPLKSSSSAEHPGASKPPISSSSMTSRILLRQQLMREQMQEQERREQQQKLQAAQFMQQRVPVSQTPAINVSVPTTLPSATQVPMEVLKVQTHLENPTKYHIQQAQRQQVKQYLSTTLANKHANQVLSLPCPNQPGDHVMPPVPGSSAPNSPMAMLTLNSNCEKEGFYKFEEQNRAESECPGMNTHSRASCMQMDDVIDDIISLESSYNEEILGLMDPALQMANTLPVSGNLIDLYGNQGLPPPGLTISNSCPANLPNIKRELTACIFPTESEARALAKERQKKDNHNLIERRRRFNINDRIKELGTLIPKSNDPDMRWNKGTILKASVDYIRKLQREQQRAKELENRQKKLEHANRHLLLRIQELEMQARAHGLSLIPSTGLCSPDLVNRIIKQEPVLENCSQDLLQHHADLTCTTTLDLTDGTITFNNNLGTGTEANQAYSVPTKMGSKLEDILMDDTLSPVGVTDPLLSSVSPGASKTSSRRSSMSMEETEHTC
# TEAD-YAP block = TEAD-YAP interaction inhibition | HEK-TIYL cells, TEAD-Gal4/YAP UAS-luciferase luminescence | inhibition, % at 9.12 µM | hit rate 1.4% among 640,000 | AID 1259422; in the data active means inhibition above about 32%;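 further: 0% = median of test compound wells and 100% = reference inhibitor wells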
# FBW7 activator = activators of human E3 ligase FBW7. hit rate 0.13% among 650,000. AlphaScreen FBW7–phospho-cyclin E peptide binding, activator screen. Q969H0. normalized activity (activation), % at 26.1 µM; in the data active means normalized activity above about 1.9%;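 further: purified mutant Fbw7 with reduced substrate affinity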
# The depositor's hits bear a star; . = not tested or not shown; ! = a repeat was not active. The list is not random: actives were taken first. Their share in the collection is about 3.4%.
SMILES,GPR151 activ,MITF primary,TEAD-YAP block,FBW7 activator
Cc1cc(C)c2oc(-c3cccc(NC(=O)COc4cc(C)c(Cl)c(C)c4)c3)nc2c1,0,-16,42*,0
CCCNc1nc(-c2ccc(C(N)=O)cc2)nc2c1ncn2-c1ccsc1,-1,7,52*,0
Cc1ccc(CNc2nc3ccccc3n2C)cc1,-8,19,75*,1
Cc1cccc(C(=O)Nc2ccc(O)c(-c3nc4ccccc4o3)c2)c1,0,-1,-6,0
Cc1cccc(Nc2cc(N3CCOCC3)c3noc4c3c2C(=O)c2ccccc2-4)c1,0,15,-1,0
CC1C(c2ccc3ccccc3n2)=CNc2ccccc21 (configuration not stated),-1,4,41*,0
COc1ccc(Nc2c(-c3ccccc3)c(=O)c2=O)cc1,1,-2,60*,0
CCCCOc1ccccc1/C=C1/SC(N2CCOCC2)=NC1=O,-1,-4,41*,0
CCOC(=O)/C(=C\N(C)C)C(=O)c1cc([N+](=O)[O-])c(Cl)cc1Cl,0,5,38*,0
CCNc1nc(NC(C)(C)C)nc(SC(C(C)=O)C(C)=O)n1,2,3,42*,0
CCCc1cc(N2CCN(CCn3c(C)ccc3C)CC2)n2c(nc3ccccc32)c1C#N,1,6,4,0
O=C(/C=C/c1ccc(O)c(O)c1)O[C@H](Cc1ccc(O)c(O)c1)C(=O)O,0,90*,.,.
COc1ccc(N2C(N)=C(C#N)C(c3ccc(O)c(OC)c3)C3=C2CCCC3=O)cc1 (configuration not stated),0,-4,58*,0
O=C(Nc1ccc(Br)cc1)c1ccc(F)c(S(=O)(=O)N2CCCc3ccccc32)c1,-1,-6,46*,0
O=C1CCCN1CCCNc1nc(Nc2ccccc2)c2ncn(C3CCCCC3)c2n1,-2,-1,64*,1
CC(C)C(c1nnnn1Cc1ccc(F)cc1)N1CCN(C2CCCC2)CC1 (configuration not stated),-1,17,4,0
CC1CC(C)CN(CCCNC(=O)CNC(=O)Cn2cnc3sc4c(c3c2=O)CCCC4)C1 (configuration not stated),-2,-4,-1,0
CC1CN(C(=O)CCC(=O)NCCCN2CCN(C)CC2)c2ccccc2O1 (configuration not stated),0,5,7,0
Cc1[nH]n(-c2ccccc2)c(=O)c1/C=N/Nc1nncc(-c2ccccc2)n1,1,-22,42*,0
COCCNC(=O)/C(C#N)=C/c1cc(C)n(-c2ccc(C)c(C)c2)c1C,0,10,-41,0
Oc1ccc(Nc2nc3nonc3nc2Nc2cccc(Br)c2)cc1,4,12,45*,0
CCOc1ccc2[nH]c(=O)c(CN(CCOC)C(=O)Nc3ccc(F)cc3)cc2c1,1,1,37*,0
Cc1ccc(C(=O)Nc2ccc(OCC(=O)O)cc2)cc1,0,8,37*,0
CCCCCCOc1ccc(C(=O)COC(=O)c2ccc(Br)cc2)cc1,0,-7,6,0
Nc1ncc(N=Nc2cc(C(=O)O)ccc2Cl)s1,-2,9,3,0
SMILES,GPR151 activ,MITF primary,TEAD-YAP block,FBW7 activator
COc1ccc(C(=O)N2CCN(Cc3cccc(F)c3)CC2)cc1,-1,46,-11,0
O=C(NCCN1CCN(c2ccccc2)CC1)Nc1ccc(Br)cc1F,-1,-6,-7,0
O=C1N/C(=C\c2ccc([N+](=O)[O-])cc2)C(=O)c2ccccc21,0,13,-2,0
O=C(CSc1ccc(Cl)cc1)Nc1nc2ccc(-c3ccncc3)cc2s1,1,0,77*,1
CC(C)[C@@H](CO)Nc1ccc2ncc(-c3ccsc3)n2n1,0,0,32*,0
CCN(CC)CCNc1cc(C)nc2c1C(=O)C(=O)C=C2N1CCCCC1,0,9,94*,0
CCN(CCO)c1ccc(NC(=S)Nc2ccccc2F)cc1,-9,8,66*,0
N#CC1=C(N)Oc2n[nH]c(-c3ccccn3)c2C1c1cccs1 (configuration not stated),0,12,-4,-1
Cc1cccc(Cn2c(NCCO)nc3c2c(=O)n(C)c(=O)n3C)c1,0,7,42*,0
CCC(=O)NC(c1ccc(OC)c(OC)c1)c1cc(Cl)c2cccnc2c1O (configuration not stated),0,28,46*,0
CC(=NCc1ccco1)c1c(C)[nH]n(-c2nc3ccccc3s2)c1=O,-8,14,41*!,0
O=C(O)c1ccc(Oc2ccc(N3C(=O)c4ccc(Oc5ccc([N+](=O)[O-])cc5)cc4C3=O)cc2)cc1,1,1,-5,0
CCCCOc1ccc(-c2nn(-c3ccccc3)cc2/C=c2\sc3nc(=O)c(Cc4ccccc4)nn3c2=O)cc1C,-1,76*,4,0
Cc1c(Br)c(O)c(Br)c2sc(=O)oc12,0,79*,4,-1
Cc1csc(NC(=O)c2cc3c(s2)CCC(C)C3)n1 (configuration not stated),-6,-3,74*,0
O=C(CNC(=O)c1ccc([N+](=O)[O-])o1)Nc1ccc(F)c(F)c1,0,0,7,0
C=C(C)CN1C(=O)S/C(=C/c2cccc([N+](=O)[O-])c2)C1=O,-2,17,-10,1
COc1cc(/C=N\NC(=O)COc2cc(C)ccc2C(C)C)cc(OC)c1O,-1,11,36*,0
O=C(c1ccccn1)N1CCN(C(=O)c2ccccn2)CC1,0,-11,2,0
CS(=O)(=O)C1=NN2C(=N)/C(=C\c3ccc(Br)o3)C(=O)N=C2S1,3,79*,-10,0
Cc1cncc2cccc(NC3CCN(C(=O)[C@H](C)O)CC3)c12,0,11,5,-1
Cc1cc(O)cc(O)c1/C=N/NC(=O)c1ccc2c(c1)OCCO2,-1,9,56*,0
Cc1cccc(Cn2ccn(-c3cccc(Cl)c3)c(=O)c2=O)c1,0,-13,51*,0
CC1CCCN(c2ncnc(N)c2[N+](=O)[O-])C1 (configuration not stated),0,13,62*,0
NC(=O)c1ccc(-c2nc(N)c3ncn(-c4ccsc4)c3n2)cc1,3,19,58*,0
SMILES,GPR151 activ,MITF primary,TEAD-YAP block,FBW7 activator
Cc1nc2ccc(N=Cc3ccc(N(C)C)cc3)cc2s1,2,4,0,0
CC(C)Sc1ccc(C(=O)Nc2nccs2)cc1,-6,20,55*,0
CCN(CCCNC(=O)CC1Nc2c3ccccc3nc(=S)n2C1=O)c1ccccc1 (configuration not stated),0,12,15,0
Cc1ccc(NC(=O)NC23CC4CC(CC(C4)C2)C3)cc1NC(=O)NC12CC3CC(CC(C3)C1)C2,0,1,0,0
CCC(O)CNC(=O)c1cccc(OC2CCN(S(=O)(=O)N(C)C)CC2)c1 (configuration not stated),0,10,2,0
Cc1ncn(-c2ccc(Nc3ncc4cccc(-c5ncco5)c4n3)cc2)n1,-1,43,70*,1
O=C(c1cccc(S(=O)(=O)NC2CCCC2)c1)N1CCCc2ccccc21,2,-18,-7,0
N#C/C(=N\Nc1ccc(S(=O)(=O)N2CCOCC2)cc1)c1nc2ccccc2[nH]1,-3,2,4,0
Cc1ccc(C)c(NC(=O)Cn2nnc(S(=O)(=O)c3ccc(C)c(C)c3)c2N)c1,0,10,2,0
COc1ccc(NC(=O)/C(Cl)=C\c2ccccc2)cc1,-2,23,45*,0
